# According to PubChem BioAssay (NCATS):
# Unmarked numbers belong to inactive results. Records with an inconclusive call do not appear. A call without a number means that no potency is given here. The source made the active and inactive calls. Unless noted, the call rests on the fitted dose curve; in most records, active means well fitted curve in the direction sought with a large enough effect; inconclusive means small, poorly fitted or top-dose-only effect, or another doubt; inactive means no such curve, though single readings can be large; an effect the other way counts as inactive or inconclusive.
# Experiments:
# [1] = qHTS Assay for Identification of Small Molecule Agonists for Hypoxia Response Element Signaling Pathway (AID 914; active means well fitted activation curve with a large enough effect in the signal ratio, with a control signal flat, not every such curve was filed as active; the % refers to the signal ratio; further: potency means the concentration at half of the fitted maximal effect); conditions: ME-180 HRE-bla reporter, beta-lactamase ratio, CoCl2, 17 h; activation: stronger effect = higher value
# Summary of the method: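 Cells were plated overnight, pin-dosed with compound in a titration series, co-stimulated with EC50 CoCl2 and incubated 17 hours at 37 degrees Celsius. CCF4 substrate was then loaded, and AC50 values came from the 460nm/530nm ratio.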
# [2] = target: Cytochrome P450 2C9 (Homo sapiens) (UniProt P11712); assay: qHTS Assay for Inhibitors and Substrates of Cytochrome P450 2C9 (AID 883); further: nearly all actives have a fitted effect of over 60% in size; further: potency means the concentration at half of the fitted maximal effect
# Cytochrome P450 2C9 (Homo sapiens), sequence (P11712 whole entry, looked up): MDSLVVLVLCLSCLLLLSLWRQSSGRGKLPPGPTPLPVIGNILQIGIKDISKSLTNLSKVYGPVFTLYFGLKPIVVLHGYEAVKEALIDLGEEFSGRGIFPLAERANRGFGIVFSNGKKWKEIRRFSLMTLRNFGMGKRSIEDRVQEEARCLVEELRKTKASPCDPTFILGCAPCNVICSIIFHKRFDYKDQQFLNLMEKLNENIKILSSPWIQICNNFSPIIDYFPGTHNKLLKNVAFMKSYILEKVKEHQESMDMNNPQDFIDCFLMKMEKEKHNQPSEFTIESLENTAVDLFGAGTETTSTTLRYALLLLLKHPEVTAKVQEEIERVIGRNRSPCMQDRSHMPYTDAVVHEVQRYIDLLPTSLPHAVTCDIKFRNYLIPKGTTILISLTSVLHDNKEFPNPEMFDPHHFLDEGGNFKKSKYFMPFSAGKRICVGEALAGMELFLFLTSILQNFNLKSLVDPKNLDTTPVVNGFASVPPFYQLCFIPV
# Summary of the method: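 Signal: luciferase luminescence reporting luciferin produced by CYP2C9. Conditions: 10nM enzyme, Luciferin-H 100uM at KM, 25mM KPO4, 37C, 60 min NADPH-driven reaction. Reference: 57uM sulphaphenazole as 100% inhibition.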
# [3] = target: Cytochrome P450 2C19 (Homo sapiens) (UniProt P33261); assay: qHTS Assay for Inhibitors and Substrates of Cytochrome P450 2C19 (AID 899); further: nearly all actives have a fitted effect of over 60% in size; further: potency means the concentration at half of the fitted maximal effect
# Cytochrome P450 2C19 (Homo sapiens), sequence (P33261 whole entry, looked up): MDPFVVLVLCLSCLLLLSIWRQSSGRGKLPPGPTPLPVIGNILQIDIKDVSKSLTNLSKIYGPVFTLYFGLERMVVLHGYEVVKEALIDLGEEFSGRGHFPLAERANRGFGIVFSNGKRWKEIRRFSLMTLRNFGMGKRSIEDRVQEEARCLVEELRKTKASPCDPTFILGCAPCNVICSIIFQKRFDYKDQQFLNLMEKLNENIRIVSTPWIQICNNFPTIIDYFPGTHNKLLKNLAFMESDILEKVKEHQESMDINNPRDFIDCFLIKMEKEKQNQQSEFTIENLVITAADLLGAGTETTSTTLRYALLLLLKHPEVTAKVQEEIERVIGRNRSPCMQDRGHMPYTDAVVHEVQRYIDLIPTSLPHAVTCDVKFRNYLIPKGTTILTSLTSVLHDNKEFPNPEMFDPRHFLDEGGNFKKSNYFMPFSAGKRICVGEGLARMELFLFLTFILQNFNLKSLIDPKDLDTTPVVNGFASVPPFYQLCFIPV
# Summary of the method: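 Signal comes from luciferase acting on luciferin released by CYP2C19-mediated hydroxylation of Luciferin-H EGE, 10uM (KM). Assay mix: 5nM enzyme, 50mM KPO4; 60 min at 37C with NADPH regeneration. Data normalized against 57uM ketoconazole.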
# CP260 = assay: qHTS profiling for inhibitors of Plasmodium falciparum proliferation (AID 504749); further: nearly all actives have a fitted effect of over 60% in size; further: potency means the concentration at half of the fitted maximal effect; conditions: P. falciparum in erythrocytes, SYBR Green DNA, 72 h; series mostly up to 12.8 µM
# Summary of the method: (§1)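 Each compound contacts P. falciparum-infected red blood cells for 72 h at 37 C; lysis buffer (Tris, EDTA, saponin, Triton X, SYBR Green I) is added and fluorescence measured next morning; values normalized to controls.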
# CP266 = assay: as above; conditions: P. falciparum in erythrocytes, SYBR Green DNA, 72 h; series mostly up to 28.7 µM
# Summary of the method: as §1
# TAB109 = assay: as above; conditions: P. falciparum in erythrocytes, SYBR Green DNA, 72 h; series mostly up to 12.8 µM
# Summary of the method: as §1
# [4] = qHTS Assay for Identification of Small Molecule Antagonists for NFkB Signaling Pathway (AID 895; active means well fitted inhibition curve with a large enough effect in the signal ratio, with a control signal flat, not every such curve was filed as active; the % refers to the signal ratio)
# Summary of the method: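 ME-180 NFkB-bla cells (beta-lactamase under NFkB response element), plated overnight, treated with compound then 10 pM TNF alpha (about EC50) for 5 hrs at 37 C. LiveBLAzer FRET read at 460/530 nm emission, 405 nm excitation.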
# [5] = target: Muscarinic acetylcholine receptor M1 (Rattus norvegicus) (UniProt P08482); assay: qHTS Assay for Antagonists of Acetylcholine Muscarinic M1 Receptor: Kinetic Measurement of Intracellular Calcium Response (AID 943);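 further: Fluo-4 calcium signal as peak divided by basal fluorescence over 4 min; nearly all actives have a fitted effect of over 75% in size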
# Muscarinic acetylcholine receptor M1 (Rattus norvegicus), sequence (P08482 whole entry, looked up): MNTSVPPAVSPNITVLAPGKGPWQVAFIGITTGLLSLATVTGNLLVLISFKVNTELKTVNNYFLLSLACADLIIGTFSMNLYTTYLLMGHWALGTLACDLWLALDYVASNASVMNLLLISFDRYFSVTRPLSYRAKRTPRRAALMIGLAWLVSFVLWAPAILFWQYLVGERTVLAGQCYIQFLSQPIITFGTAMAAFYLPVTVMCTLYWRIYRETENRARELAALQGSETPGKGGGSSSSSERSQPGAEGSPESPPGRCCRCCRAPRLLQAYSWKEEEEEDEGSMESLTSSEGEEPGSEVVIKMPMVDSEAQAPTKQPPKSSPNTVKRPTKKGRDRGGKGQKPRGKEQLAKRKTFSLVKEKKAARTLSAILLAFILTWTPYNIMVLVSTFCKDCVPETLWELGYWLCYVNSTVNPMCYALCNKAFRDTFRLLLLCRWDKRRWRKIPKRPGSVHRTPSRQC
# Summary of the method: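 Antagonism is measured as inhibition of the carbachol-evoked calcium rise in CHO cells transfected with rat M1. Cells are dye-loaded, exposed to compound for 10 min, then stimulated with 100 nM carbachol (EC80).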
# [6] = S16 Schwann cell PMP22 intronic element beta-lactamase assay (AID 624044; calls by dose curve; further: nearly all actives have a fitted effect of over 15% in size)
# Summary of the method: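 Beta-lactamase reporter under a PMP22 intronic regulatory element in stable S16 rat Schwann cells; 24 h compound exposure. 460 nm blue signal normalized between DMSO (0%) and potassium clavulanate, with 535 nm FRET tracking viability; curves classed by r2 and response.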
# CP297 = assay: qHTS profiling for inhibitors of Plasmodium falciparum proliferation (AID 504749); further: nearly all actives have a fitted effect of over 60% in size; further: potency means the concentration at half of the fitted maximal effect; conditions: P. falciparum in erythrocytes, SYBR Green DNA, 72 h; series mostly up to 12.8 µM
# Summary of the method: as §1
# DIV14 = assay: as above; conditions: P. falciparum in erythrocytes, SYBR Green DNA, 72 h; series mostly up to 12.8 µM
# Summary of the method: as §1
# DIV17 = assay: as above; conditions: P. falciparum in erythrocytes, SYBR Green DNA, 72 h; series mostly up to 12.8 µM
# Summary of the method: as §1
# W2 = assay: as above; conditions: P. falciparum in erythrocytes, SYBR Green DNA, 72 h; series mostly up to 12.8 µM
# Summary of the method: as §1
# [7] = target: Pyruvate kinase (Leishmania mexicana) (UniProt Q27686); assay: qHTS Validation Assay for Activators of Leishmania Mexicana Pyruvate Kinase (AID 959); conditions: purified L. mexicana pyruvate kinase, enzyme activity
# Pyruvate kinase (Leishmania mexicana), sequence (Q27686 2-499 E452W): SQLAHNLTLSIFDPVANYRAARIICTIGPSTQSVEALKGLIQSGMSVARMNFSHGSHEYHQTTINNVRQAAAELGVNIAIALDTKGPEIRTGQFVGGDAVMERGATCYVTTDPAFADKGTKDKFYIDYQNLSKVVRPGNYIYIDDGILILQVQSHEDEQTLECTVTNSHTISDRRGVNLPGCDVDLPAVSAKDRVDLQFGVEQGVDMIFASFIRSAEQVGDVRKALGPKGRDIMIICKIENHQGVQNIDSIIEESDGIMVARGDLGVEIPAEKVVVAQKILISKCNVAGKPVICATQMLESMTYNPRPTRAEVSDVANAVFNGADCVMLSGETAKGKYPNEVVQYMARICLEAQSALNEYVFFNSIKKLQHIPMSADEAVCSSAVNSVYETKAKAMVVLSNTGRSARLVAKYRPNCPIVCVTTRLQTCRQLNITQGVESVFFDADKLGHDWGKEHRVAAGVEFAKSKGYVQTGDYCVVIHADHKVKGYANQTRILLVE
# Summary of the method: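 The enzyme is a highly purified E451W mutant of LmPYK used at 0.2 nM. It converts 0.5 mM PEP and 0.1 mM ADP over 1 h at room temperature; product ATP is quantified by luciferase luminescence relative to DMSO controls.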
# [8] = target: Tyrosyl-DNA phosphodiesterase 1 (Homo sapiens) (UniProt Q9NUW8); assay: Confirmation Assay for Inhibitors of Tyrosyl-DNA Phosphodiesterase (TDP1) (AID 489007); conditions: recombinant human TDP1 enzymatic activity, dose-response; further: potency means the concentration at half of the fitted maximal effect; nearly all actives have a fitted effect of over 40% in size
# Tyrosyl-DNA phosphodiesterase 1 (Homo sapiens), sequence (Q9NUW8 whole entry, looked up): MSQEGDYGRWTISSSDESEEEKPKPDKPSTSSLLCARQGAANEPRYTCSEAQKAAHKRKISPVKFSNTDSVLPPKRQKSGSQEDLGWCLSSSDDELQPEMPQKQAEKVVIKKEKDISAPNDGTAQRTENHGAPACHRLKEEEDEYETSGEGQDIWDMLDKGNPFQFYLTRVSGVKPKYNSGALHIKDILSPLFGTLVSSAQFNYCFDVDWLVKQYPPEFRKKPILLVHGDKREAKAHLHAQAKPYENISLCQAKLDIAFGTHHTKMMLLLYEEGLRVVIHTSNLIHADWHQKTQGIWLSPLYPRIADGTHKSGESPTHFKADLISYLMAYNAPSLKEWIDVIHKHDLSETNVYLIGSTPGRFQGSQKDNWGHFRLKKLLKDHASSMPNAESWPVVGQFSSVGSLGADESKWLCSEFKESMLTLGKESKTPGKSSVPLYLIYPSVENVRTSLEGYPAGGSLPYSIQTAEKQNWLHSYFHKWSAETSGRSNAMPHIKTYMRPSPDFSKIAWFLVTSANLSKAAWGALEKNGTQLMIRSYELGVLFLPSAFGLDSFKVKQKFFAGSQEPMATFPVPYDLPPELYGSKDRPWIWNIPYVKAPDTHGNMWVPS
# Summary of the method: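 Compounds are preincubated 15 min at room temperature with 1 nM recombinant human Tdp1. The reaction starts on adding 15 nM FITC-phosphotyrosine DNA substrate, runs 5 min, and is detected by AlphaScreen beads after 10 min.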
smiles,measurement,setting,value
COc1ccccc1CNc1ccnc(-c2ccccc2C(F)(F)F)n1,activation,[1],-5.47%
O=c1cnc2cnc(N3CCOCC3)nc2n1C[C@H]1CCCO1,Potency,[2],inactive
same,activation,[1],9.58%
COc1ccc2[nH]cc(CCNc3nc(-c4ccoc4)nc4ccccc34)c2c1,Potency,[3],1.58 µM (active)
same,activation,[1],-13.1%
c1ccc2c(Nc3ccncc3)nc(-c3ccc4c(c3)OCO4)nc2c1,Potency,[3],3.98 µM (active)
N#CCCn1c(=O)c(-c2ccc(Cl)cc2)nc2cnc(Oc3cccc(Cl)c3)nc21,Potency,[2],inactive
FC(F)(F)c1cc(CN2CC[C@@]3(CCCNC3)C2)cc(C(F)(F)F)c1,Potency,[2],inactive
same,Potency,[3],inactive
Cc1noc(C)c1C(=O)N1CCC[C@@]2(CCN(Cc3cc(C(F)(F)F)cc(C(F)(F)F)c3)C2)C1,Potency,[3],inactive
Cc1ccccc1-c1cncnc1NCCN1CCOCC1,Potency,[1],3.16 µM (active)
O=S(=O)(c1ccccc1)N1CCC[C@@]2(CCN(Cc3nccs3)C2)C1,Potency,[3],7.94 µM (active)
N#CCCn1c(=O)cnc2cnc(N3CCNCC3)nc21,Potency,[2],inactive
COCC(=O)N1CCC2(CC1)CN(Cc1nccs1)C2,Potency,[2],inactive
same,Potency,[3],inactive
Cc1cccc(CNc2cc(-c3cccc(NS(C)(=O)=O)c3)ncn2)c1,"activity change, negative = inhibition",[2],33.9% [at 2.29 µM]
CC[C@@]12CCCN3CCc4c(n(c5ccccc45)C(=O)C1)[C@H]32,Potency,[3],7.94 µM (active)
same,Potency,CP260,inactive
same,Potency,CP266,inactive
same,Potency,TAB109,inactive
COc1ccc(-c2nc3cnc(N4CCNCC4)nc3n(C3CC3)c2=O)cc1,Potency,[2],7.94 µM (active)
same,Potency,[1],3.16 µM (active)
O=c1c(-c2cc(F)cc(F)c2)nc2cnc(Oc3ccccc3)nc2n1C[C@H]1CCCO1,activation,[1],3.51%
CN(C)C(=O)c1ccc(-c2nc(NCc3cccnc3)c3ccccc3n2)cc1,Potency,[1],3.16 µM (active)
O=C(c1cccc(F)c1)N1CCC2(CCCN(c3ccccn3)C2)CC1,activation,[1],-10.7%
O=C(c1cnccn1)N1CCC2(CCN(Cc3ccncc3)CC2)CC1,activation,[1],2.3%
COc1ccc2[nH]cc(CCNc3ncnc4ccc(-c5ccc(C(=O)N(C)C)cc5)cc34)c2c1,Potency,[2],0.251 µM (active)
same,Potency,[3],7.94 µM (active)
COc1ccccc1CN1CC[C@@]2(CCCN(C(=O)c3ccco3)C2)C1,activation,[1],6.4%
CN(C)c1ccc(-c2ccc3ncnc(NCc4ccccc4)c3c2)cc1,Potency,[3],7.94 µM (active)
C[C@@H](COc1ccccc1)N(CCCl)Cc1ccccc1,Potency,[3],2 µM (active)
C[C@@H](C[N+](C)(C)C)OC(N)=O,Potency,[2],inactive
same,Potency,[4],inactive
same,Potency,[5],inactive
N[C@@H](CO)C(=O)NNCc1ccc(O)c(O)c1O,Potency,[4],inactive
same,Potency,[5],inactive
same,outcome,[6],inactive
same,Potency,CP260,inactive
same,Potency,CP266,inactive
same,Potency,CP297,inactive
same,Potency,DIV14,inactive
same,Potency,DIV17,inactive
same,Potency,TAB109,inactive
CN(C)[C@@H]1C(=O)C(C(N)=O)=C(O)[C@]2(O)C(=O)C3=C(O)c4c(O)ccc(Cl)c4[C@H](O)[C@H]3C[C@@H]12,Potency,[2],inactive
same,Potency,[4],inactive
same,Potency,[5],inactive
same,outcome,[6],inactive
same,Potency,CP266,inactive
same,Potency,CP297,inactive
same,Potency,DIV14,inactive
same,Potency,DIV17,inactive
same,Potency,W2,5.36 µM (active)
CCCN[C@@H](C)C(=O)Nc1ccccc1C,outcome,[6],inactive
same,Potency,CP260,inactive
same,Potency,CP297,inactive
same,Potency,DIV14,inactive
same,Potency,DIV17,inactive
same,Potency,TAB109,inactive
same,Potency,W2,inactive
C[C@@H]1c2cccc(O)c2C(O)=C2C(=O)[C@@]3(O)C(O)=C(C(N)=O)C(=O)[C@@H](N(C)C)[C@@H]3[C@@H](O)[C@@H]21,Potency,[5],inactive
same,outcome,[6],inactive
same,Potency,W2,4.26 µM (active)
CC(=O)OCC1=C(C(=O)O)N2C(=O)[C@@H](NC(=O)CSc3ccncc3)[C@@H]2SC1,Potency,[4],inactive
same,Potency,[5],inactive
same,Potency,[7],15.8 µM (active)
same,outcome,[6],inactive
same,Potency,CP260,inactive
same,Potency,CP266,inactive
same,Potency,CP297,inactive
same,Potency,DIV14,inactive
same,Potency,DIV17,inactive
same,Potency,TAB109,inactive
same,Potency,W2,inactive
C[C@@]12CC[C@@H]3c4ccc(O)cc4CC[C@H]3[C@H]1CC[C@H]2O,Potency,[2],inactive
C[C@@]12CCC(=O)C=C1CC[C@@H]1[C@@H]2[C@H](O)C[C@]2(C)[C@@H]1CC[C@]2(O)C(=O)CO,Potency,[2],inactive
same,Potency,[3],inactive
CO[C@]1(NC(=O)CSCC#N)C(=O)N2C(C(=O)O)=C(CSc3nnnn3C)CS[C@H]21,Potency,CP260,inactive
same,Potency,DIV14,inactive
same,Potency,DIV17,inactive
same,Potency,TAB109,inactive
same,Potency,W2,inactive
C[C@@H](CCc1ccccc1)NC[C@H](O)c1ccc(O)c(C(N)=O)c1,outcome,[6],inactive
same,Potency,CP260,inactive
same,Potency,CP266,inactive
same,Potency,CP297,inactive
same,Potency,TAB109,inactive
CCCCCN(CCCCC)C(=O)[C@H](CCC(=O)O)NC(=O)c1ccc(Cl)c(Cl)c1,Potency,[2],3.98 µM (active)
same,Potency,[4],inactive
same,Potency,[5],inactive
NC(=O)c1cc[n+](CC2=C(C(=O)O)N3C(=O)[C@@H](NC(=O)[C@H](c4ccccc4)S(=O)(=O)[O-])[C@@H]3SC2)cc1,Potency,[4],inactive
same,Potency,[5],inactive
same,Potency,[7],3.16 µM (active)
same,Potency,[8],12.6 µM (active)
same,outcome,[6],inactive
same,Potency,CP260,1.41 µM (active)
same,Potency,CP297,6.42 µM (active)
same,Potency,DIV14,0.721 µM (active)
same,Potency,DIV17,0.572 µM (active)
same,Potency,TAB109,1.41 µM (active)
same,Potency,W2,0.51 µM (active)
O=c1c(-c2cccs2)nc2cnc(Oc3cccc(Cl)c3)nc2n1C1CC1,Potency,[1],3.16 µM (active)
CCCN(CCC)C(=O)[C@@H](CCC(=O)O)NC(=O)c1ccccc1,Potency,CP260,inactive
same,Potency,CP266,inactive
same,Potency,DIV14,inactive
same,Potency,DIV17,inactive
same,Potency,TAB109,inactive
same,Potency,W2,inactive
CC(C)(Oc1ccc([C@@H]2CC2(Cl)Cl)cc1)C(=O)O,Potency,[4],inactive
same,activation,[1],-18.9%
